Measured values from PubChem BioAssay (EPA / NIEHS).
Active and inactive are the calls of the source. How the source made its calls: active means hit-call score of the fitted dose curve at least 0.9, where 1 is the maximum; inactive means score below 0.9.

Legend:
[1] = ATG_GRE_CIS: Attagene CIS-FACTORIAL HepG2 Assay for human Glucocorticoid Response Elements (GRE) (AID 2282947); details: HepG2 GRE cis-reporter, Attagene multiplex mRNA; actives raise or lower the signal
How it was run: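 Assay uses human hepatoma HepG2 cells transfected with cis-promoter reporter units, exposed 24 h. mRNA from reporters detected by RT-PCR plus capillary electrophoresis; DMSO serves as negative control and baseline.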

[2] = ATG_ISRE_CIS: Attagene CIS-FACTORIAL HepG2 Assay for human Interferon Regulatory Factor 1 (IRF1) binding to an Interferon-Stimulated Response Element (ISRE) (AID 2282948); details: HepG2 ISRE cis-reporter (Attagene), mRNA transcription readout; actives raise or lower the signal
How it was run: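 Cell-based cis-reporter assay; HepG2; 24 h exposure; reporter mRNA by RT-PCR plus capillary electrophoresis fluorescence; activity in either direction scored relative to DMSO.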

[3] = ATG_M_32_CIS: Attagene CIS-FACTORIAL HepG2 Assay for M32 Transcription Factor (Internal Marker) (AID 2282949); details: HepG2 Attagene cis-factorial M32 reporter, mRNA; actives raise or lower the signal;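 further: background control marker of the multiplexed CIS panel rather than a real target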
How it was run: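 Internal background marker read-out: RT-PCR/capillary electrophoresis fluorescence of reporter transcripts from transiently transfected HepG2 cells after 24 h chemical exposure. Activity fitted bidirectionally relative to DMSO negative control.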

[4] = ATG_M_06_CIS: Attagene CIS-FACTORIAL HepG2 Assay for M06 Transcription Factor (Internal Marker) (AID 2282950); details: HepG2 Attagene CIS-FACTORIAL M06 internal marker reporter; actives raise or lower the signal
How it was run: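 Internal background marker within multiplexed cis-reporter HepG2 system. Cells transiently transfected, dosed 24 h; reporter mRNA measured by RT-PCR, HpaI digestion and capillary electrophoresis. Bidirectional fit relative to DMSO.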

[5] = target: Hypoxia-inducible factor 1-alpha (Homo sapiens) (UniProt Q16665); experiment: ATG_HIF1a_CIS: Attagene CIS-FACTORIAL HepG2 Assay for human Hypoxia Inducible Factor 1 (HIF1A) (AID 2282951); details: HepG2 Attagene cis-factorial HIF1a reporter transcription; actives raise or lower the signal
Sequence of Hypoxia-inducible factor 1-alpha (Homo sapiens) (Q16665 whole entry, looked up, the tested form may be a part): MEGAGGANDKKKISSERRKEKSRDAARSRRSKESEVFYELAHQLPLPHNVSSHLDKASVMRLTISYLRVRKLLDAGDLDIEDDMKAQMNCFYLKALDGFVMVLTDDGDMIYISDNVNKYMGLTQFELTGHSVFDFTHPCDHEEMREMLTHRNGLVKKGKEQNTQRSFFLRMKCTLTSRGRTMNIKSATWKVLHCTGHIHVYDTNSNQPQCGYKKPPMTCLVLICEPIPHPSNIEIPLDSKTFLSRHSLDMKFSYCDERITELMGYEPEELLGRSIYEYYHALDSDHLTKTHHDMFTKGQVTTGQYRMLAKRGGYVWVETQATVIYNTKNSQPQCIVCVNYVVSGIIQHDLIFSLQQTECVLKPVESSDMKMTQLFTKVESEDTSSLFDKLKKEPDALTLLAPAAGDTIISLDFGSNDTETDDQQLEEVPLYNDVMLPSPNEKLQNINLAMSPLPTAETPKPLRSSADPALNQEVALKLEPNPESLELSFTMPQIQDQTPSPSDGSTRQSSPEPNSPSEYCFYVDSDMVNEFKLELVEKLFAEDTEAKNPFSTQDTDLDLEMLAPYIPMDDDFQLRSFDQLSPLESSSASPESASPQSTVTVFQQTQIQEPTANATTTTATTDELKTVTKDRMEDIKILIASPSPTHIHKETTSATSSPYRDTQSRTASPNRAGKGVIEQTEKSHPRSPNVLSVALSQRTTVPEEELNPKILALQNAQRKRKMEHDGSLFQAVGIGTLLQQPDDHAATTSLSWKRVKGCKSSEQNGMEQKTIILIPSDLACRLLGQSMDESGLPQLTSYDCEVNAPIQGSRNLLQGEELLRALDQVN
How it was run: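 Transient MRTU transfection of human HepG2 liver cells, 24 h compound treatment, then total RNA isolation, oligo(dT) reverse transcription, PCR amplification, fluorescent labelling and capillary electrophoresis of reporter fragments. Gain or loss relative to DMSO.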

[6] = target: Hepatocyte nuclear factor 6 (Homo sapiens) (UniProt Q9UBC0); experiment: ATG_HNF6_CIS: Attagene CIS-FACTORIAL HepG2 Assay for human Hepatocyte Nuclear Factor 6 (HNF6) (AID 2282952); details: HepG2 Attagene cis-factorial HNF6 reporter transcription; actives raise or lower the signal
Sequence of Hepatocyte nuclear factor 6 (Homo sapiens) (Q9UBC0 whole entry, looked up): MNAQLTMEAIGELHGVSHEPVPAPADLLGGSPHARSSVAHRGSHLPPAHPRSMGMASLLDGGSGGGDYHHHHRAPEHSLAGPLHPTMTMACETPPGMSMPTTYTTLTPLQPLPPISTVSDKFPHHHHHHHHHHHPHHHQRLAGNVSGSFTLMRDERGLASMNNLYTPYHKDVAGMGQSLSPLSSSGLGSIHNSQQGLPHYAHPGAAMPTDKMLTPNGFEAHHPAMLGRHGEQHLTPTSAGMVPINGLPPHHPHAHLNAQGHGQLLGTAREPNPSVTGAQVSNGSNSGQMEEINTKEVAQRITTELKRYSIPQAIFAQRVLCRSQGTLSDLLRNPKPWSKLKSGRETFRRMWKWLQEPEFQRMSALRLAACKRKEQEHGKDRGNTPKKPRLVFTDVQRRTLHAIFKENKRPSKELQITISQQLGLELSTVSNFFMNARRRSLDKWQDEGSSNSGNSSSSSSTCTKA
How it was run: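 Multiplexed mRNA reporter assay in transfected HepG2; 24 h dosing; RT-PCR plus capillary electrophoresis fluorescence; DMSO-referenced bidirectional curve fitting.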

[7] = target: Heat shock factor protein 1 (Homo sapiens) (UniProt Q00613); experiment: ATG_HSE_CIS: Attagene CIS-FACTORIAL HepG2 Assay for human Heat Shock Transcription Factor 1 (HSE) (AID 2282953); details: HepG2 HSE cis-reporter, Attagene RNA transcription; actives raise or lower the signal
Sequence of Heat shock factor protein 1 (Homo sapiens) (Q00613 whole entry, looked up): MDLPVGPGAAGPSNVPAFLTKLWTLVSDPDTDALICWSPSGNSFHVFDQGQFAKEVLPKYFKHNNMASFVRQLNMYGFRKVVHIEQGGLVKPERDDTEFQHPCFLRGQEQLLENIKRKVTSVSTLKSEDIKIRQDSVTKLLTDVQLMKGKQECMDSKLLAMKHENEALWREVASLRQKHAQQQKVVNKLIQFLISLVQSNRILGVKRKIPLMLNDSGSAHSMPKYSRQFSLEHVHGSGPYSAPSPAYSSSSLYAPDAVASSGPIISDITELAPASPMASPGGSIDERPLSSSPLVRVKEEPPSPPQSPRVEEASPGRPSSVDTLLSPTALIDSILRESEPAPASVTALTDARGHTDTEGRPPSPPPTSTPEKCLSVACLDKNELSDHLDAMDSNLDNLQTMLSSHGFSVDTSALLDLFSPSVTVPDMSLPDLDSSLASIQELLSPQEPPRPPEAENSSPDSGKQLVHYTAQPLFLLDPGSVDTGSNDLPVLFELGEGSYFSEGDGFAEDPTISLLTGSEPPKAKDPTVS
How it was run: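 HepG2 cells transfected with cis-promoter reporter units sensing endogenous transcription factor activity; reporter mRNA quantified 24 h post-dose by RT-PCR and capillary electrophoresis of 6-FAM-labelled products. Bidirectional fitting against DMSO.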

[8] = ATG_MRE_CIS: Attagene CIS-FACTORIAL HepG2 Assay for human Metal Responsive Element (MRE) (AID 2282954); details: HepG2 MRE cis-reporter transcription, Attagene multiplex; actives raise or lower the signal
How it was run: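 After a 24 h chemical exposure, transiently transfected HepG2 cells yield RNA whose reporter sequences are amplified, FAM-labelled and sized by capillary electrophoresis. Curves are fitted bidirectionally relative to DMSO.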

[9] = ATG_PBREM_CIS: Attagene CIS-FACTORIAL HepG2 Assay for human Phenobarbital-responsive Enhancer Module (PBREM) (AID 2282955); details: HepG2 PBREM cis-reporter, Attagene multiplexed transcription; actives raise or lower the signal
How it was run: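 Endogenous transcription factors in human liver HepG2 cells drive a PBREM cis-element reporter, whose transcript level after 24 h treatment is quantified by RT-PCR with capillary electrophoresis; activity fitted in both directions against DMSO.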

[10] = target: Paired box protein Pax-6 (Homo sapiens) (UniProt P26367); experiment: ATG_Pax6_CIS: Attagene CIS-FACTORIAL HepG2 Assay for human Paired Box 6 (PAX6) (AID 2282956); details: HepG2 CIS-FACTORIAL PAX6 reporter transcription, RNA readout; actives raise or lower the signal
Sequence of Paired box protein Pax-6 (Homo sapiens) (P26367 whole entry, looked up): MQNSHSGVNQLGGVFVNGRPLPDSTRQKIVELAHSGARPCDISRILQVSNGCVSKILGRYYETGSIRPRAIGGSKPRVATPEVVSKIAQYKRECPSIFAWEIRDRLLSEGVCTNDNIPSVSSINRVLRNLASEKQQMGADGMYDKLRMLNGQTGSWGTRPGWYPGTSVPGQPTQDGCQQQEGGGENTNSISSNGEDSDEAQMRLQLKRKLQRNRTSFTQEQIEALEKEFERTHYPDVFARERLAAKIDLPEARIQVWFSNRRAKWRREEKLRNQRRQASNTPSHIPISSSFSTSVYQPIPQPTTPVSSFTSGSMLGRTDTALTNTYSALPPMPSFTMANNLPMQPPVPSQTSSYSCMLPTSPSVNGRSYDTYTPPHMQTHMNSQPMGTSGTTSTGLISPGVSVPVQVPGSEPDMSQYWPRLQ
How it was run: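 Multiplexed cis-reporter HepG2 system; 24 h treatment; reporter mRNA read by RT-PCR/CE fluorescence; bidirectional fit vs DMSO.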

[11] = ATG_PXRE_CIS: Attagene CIS-FACTORIAL HepG2 Assay for human Pregnane X Receptor Element (PXRE) (AID 2282957); details: HepG2 Attagene CIS-FACTORIAL PXRE reporter, mRNA; actives raise or lower the signal
How it was run: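 Cells: HepG2, transiently transfected reporter units under cis promoter control. Exposure: 24 h. Detection: reporter mRNA via RT-PCR/CE fluorescence; bidirectional fitting, DMSO-referenced.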

[12] = ATG_PPRE_CIS: Attagene CIS-FACTORIAL HepG2 Assay for human Peroxisome Proliferator-activated Response Element (PPRE) (AID 2282958); details: HepG2 PPRE cis-element reporter, Attagene transcription factor profiling; actives raise or lower the signal
How it was run: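 HepG2, transient MRTU transfection (cis promoter elements, endogenous TFs). 24 h dosing. RNA → oligo(dT) RT → PCR → 6-FAM primer extension → HpaI digest → CE. Bidirectional fit vs DMSO.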

[13] = ATG_RORE_CIS: Attagene CIS-FACTORIAL HepG2 Assay for human RAR-related Orphan Receptor Element (RORE) (AID 2282959); details: HepG2 Attagene cis-factorial RORE reporter, mRNA; actives raise or lower the signal
How it was run: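 Transient MRTU transfection of human HepG2 liver cells (FuGene 6); 24 h compound exposure; TriZol RNA, oligo(dT) RT, PCR, FAM labeling, HpaI cut, CE fragment analysis. DMSO = negative control/baseline.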

[14] = ATG_Sox_CIS: Attagene CIS-FACTORIAL HepG2 Assay for human SRY-box transcription factor (SOX) (AID 2282960); details: HepG2 Attagene cis-factorial SOX reporter, mRNA; actives raise or lower the signal
How it was run: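 Endogenous factor activity in human liver HepG2 cells carrying transfected cis-regulated reporter units. RNA taken 24 h post-dose, reverse-transcribed, PCR-amplified and sized by capillary electrophoresis. Gain or loss of signal fitted relative to DMSO.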

[15] = target: Transcription factor Sp1 (Homo sapiens) (UniProt P08047); experiment: ATG_Sp1_CIS: Attagene CIS-FACTORIAL HepG2 Assay for human Specificity Protein 1 (Sp1) (AID 2282961); details: HepG2 Sp1 cis-reporter transcription, actives raise or lower the signal
Sequence of Transcription factor Sp1 (Homo sapiens) (P08047 whole entry, looked up): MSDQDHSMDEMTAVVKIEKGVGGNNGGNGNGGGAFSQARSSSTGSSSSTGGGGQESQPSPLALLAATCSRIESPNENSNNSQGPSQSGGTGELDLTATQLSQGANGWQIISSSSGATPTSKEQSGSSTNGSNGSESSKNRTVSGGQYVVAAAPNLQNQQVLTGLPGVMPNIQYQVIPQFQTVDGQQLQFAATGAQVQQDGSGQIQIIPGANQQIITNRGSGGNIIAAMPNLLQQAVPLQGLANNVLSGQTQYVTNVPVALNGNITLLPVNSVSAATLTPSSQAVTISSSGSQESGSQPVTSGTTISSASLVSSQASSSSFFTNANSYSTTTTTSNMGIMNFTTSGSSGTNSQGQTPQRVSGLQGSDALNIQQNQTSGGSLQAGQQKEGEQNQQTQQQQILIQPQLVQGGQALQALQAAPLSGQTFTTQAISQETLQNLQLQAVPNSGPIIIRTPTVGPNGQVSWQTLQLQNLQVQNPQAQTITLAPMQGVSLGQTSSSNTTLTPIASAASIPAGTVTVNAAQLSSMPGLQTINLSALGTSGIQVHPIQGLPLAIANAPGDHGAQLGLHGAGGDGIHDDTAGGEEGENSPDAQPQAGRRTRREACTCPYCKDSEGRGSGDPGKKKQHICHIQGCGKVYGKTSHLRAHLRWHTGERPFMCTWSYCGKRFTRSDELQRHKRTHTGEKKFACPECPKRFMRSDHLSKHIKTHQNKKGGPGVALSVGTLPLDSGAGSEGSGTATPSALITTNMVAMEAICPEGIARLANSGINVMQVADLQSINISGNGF
How it was run: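 Transient MRTU-transfected HepG2, 24 h compound exposure. Total RNA → oligo(dT) RT → PCR of reporter → 6-FAM primer extension → HpaI digest → CE. Endpoint fitted both directions vs DMSO.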

[16] = ATG_SREBP_CIS: Attagene CIS-FACTORIAL HepG2 Assay for human Sterol Regulatory Element Binding (SREBP) (AID 2282962); details: HepG2 Attagene cis-factorial SREBP reporter, mRNA; actives raise or lower the signal
How it was run: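 mRNA induction of transfected cis-promoter reporters in HepG2 cells, 24 h post-dose. Detection: RT-PCR with 6-FAM-labelled products, HpaI digest, capillary electrophoresis. DMSO served as negative control and baseline.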

[17] = target: Signal transducer and activator of transcription 3 (Homo sapiens) (UniProt P40763); experiment: ATG_STAT3_CIS: Attagene CIS-FACTORIAL HepG2 Assay for human Signal Transducer and Activator of Transcription 3 (STAT3) (AID 2282963); details: HepG2, Attagene cis-factorial STAT3 reporter transcription; actives raise or lower the signal
Sequence of Signal transducer and activator of transcription 3 (Homo sapiens) (P40763 whole entry, looked up): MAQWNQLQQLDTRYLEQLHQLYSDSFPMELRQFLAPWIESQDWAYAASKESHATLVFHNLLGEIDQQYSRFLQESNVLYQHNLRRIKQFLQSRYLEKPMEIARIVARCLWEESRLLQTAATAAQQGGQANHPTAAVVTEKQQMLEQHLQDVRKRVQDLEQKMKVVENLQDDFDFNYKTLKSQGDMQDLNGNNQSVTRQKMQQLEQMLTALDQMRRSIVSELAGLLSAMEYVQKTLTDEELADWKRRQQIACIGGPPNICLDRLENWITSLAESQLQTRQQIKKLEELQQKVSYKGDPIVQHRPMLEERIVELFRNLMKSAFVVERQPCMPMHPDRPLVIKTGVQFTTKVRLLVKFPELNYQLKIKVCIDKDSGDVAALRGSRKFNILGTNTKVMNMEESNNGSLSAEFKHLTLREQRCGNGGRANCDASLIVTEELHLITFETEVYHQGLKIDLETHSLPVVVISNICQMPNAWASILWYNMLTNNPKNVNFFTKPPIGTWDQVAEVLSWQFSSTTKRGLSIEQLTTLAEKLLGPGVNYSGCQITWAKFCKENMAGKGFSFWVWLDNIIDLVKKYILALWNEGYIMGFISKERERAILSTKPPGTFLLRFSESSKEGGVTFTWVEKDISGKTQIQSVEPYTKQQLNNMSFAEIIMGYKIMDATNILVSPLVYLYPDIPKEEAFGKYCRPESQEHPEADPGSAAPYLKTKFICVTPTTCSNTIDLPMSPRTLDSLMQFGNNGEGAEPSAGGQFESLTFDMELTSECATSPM
How it was run: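 After a 24 h compound incubation, total RNA from MRTU-transfected HepG2 cells was converted to cDNA and reporter sequences PCR-amplified, labelled and profiled by capillary electrophoresis. Gain and loss of signal were referenced to DMSO.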

[18] = ATG_TA_CIS: Attagene CIS-FACTORIAL HepG2 Assay for human TA Basal Promoter (AID 2282964); details: HepG2 Attagene CIS-factorial TA basal promoter reporter; actives raise or lower the signal
How it was run: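 HepG2 cells transiently transfected with multiple reporter units under cis promoter elements, reporting endogenous transcription factor activity; this endpoint tracks the TA basal promoter as background control. Reporter mRNA after 24 h dosing measured by RT-PCR/capillary electrophoresis; bidirectional fits versus DMSO.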

[19] = ATG_TCF_b_cat_CIS: Attagene CIS-FACTORIAL HepG2 Assay for human T-Cell-Factor with beta-catenin (TCF/b-cat) (AID 2282965); details: HepG2 TCF/beta-catenin cis-reporter transcription, actives raise or lower the signal
How it was run: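 Measured: reporter mRNA in HepG2 transiently transfected with cis-promoter reporter units, 24 h after chemical addition. Fitting was bidirectional, DMSO as negative control.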

Measured: AC50

C=CC(C)(CCC=C(C)C)OC=O (configuration not stated)
active: [11] 24.8 µM
inactive: [1] | [2] | [3] | [4] | [5] | [6] | [7] | [8] | [9] | [10] | [12] | [13] | [14] | [15] | [16] | [17] | [18] | [19]

C=C(C)C(=O)NCCCN(C)C
inactive: [1] | [2] | [3] | [4] | [5] | [6] | [7] | [8] | [10] | [11] | [12] | [13] | [14] | [15] | [16] | [18] | [19]

ClCCCl
inactive: [1] | [2] | [3] | [4] | [5] | [6] | [7] | [8] | [9] | [10] | [11] | [12] | [13] | [14] | [15] | [16] | [17] | [18] | [19]

O=C(O)c1cccc([N+](=O)[O-])c1
inactive: [1] | [2] | [3] | [4] | [5] | [6] | [7] | [8] | [10] | [11] | [13] | [14] | [15] | [16] | [17] | [18] | [19]

CC1CCC(C(C)CS)CC1S (configuration not stated)
inactive: [2] | [3] | [4] | [7] | [8] | [10] | [12] | [13] | [16] | [17] | [18]
active: [1] 55 µM | [5] 53.7 µM | [6] 46.8 µM | [11] 2.54 µM | [14] 52.9 µM | [15] 52.1 µM | [19] 49.4 µM

Cc1ccc(C(=O)O)o1
inactive: [1] | [2] | [3] | [4] | [5] | [6] | [7] | [8] | [9] | [10] | [11] | [12] | [13] | [14] | [15] | [16] | [17] | [18] | [19]

COc1ccc(Nc2ccccc2)c(C)c1
inactive: [1] | [2] | [3] | [4] | [5] | [6] | [7] | [10] | [14] | [15] | [16] | [18] | [19]
active: [8] 128 µM | [11] 26.9 µM | [12] 67.2 µM | [13] 51.5 µM

c1ccc2[nH]ccc2c1
inactive: [1] | [2] | [3] | [4] | [5] | [6] | [7] | [8] | [10] | [12] | [13] | [14] | [15] | [16] | [17] | [18] | [19]
active: [11] 29.9 µM

CCCCCC(=O)OCCc1ccccc1
inactive: [1] | [2] | [3] | [4] | [5] | [6] | [7] | [8] | [10] | [11] | [13] | [14] | [15] | [16] | [17] | [18] | [19]

O=[N+]([O-])c1ccc(C=Cc2ccc([N+](=O)[O-])cc2S(=O)(=O)O)c(S(=O)(=O)O)c1
inactive: [1] | [2] | [3] | [4] | [5] | [6] | [7] | [8] | [9] | [10] | [11] | [13] | [14] | [15] | [16] | [17] | [18] | [19]

NC(=O)Nc1ccc(Cl)cc1
inactive: [1] | [2] | [3] | [4] | [5] | [6] | [7] | [8] | [9] | [10] | [11] | [14] | [15] | [16] | [18] | [19]

CC(C)CCCCCCCOC(=O)c1ccc(C(=O)OCCCCCCCC(C)C)c(C(=O)OCCCCCCCC(C)C)c1
inactive: [1] | [2] | [3] | [4] | [5] | [6] | [7] | [8] | [9] | [10] | [13] | [15] | [16] | [18] | [19]
active: [11] 42.7 µM

Cc1ccc(C(=O)c2cc(O)c(O)c([N+](=O)[O-])c2)cc1
inactive: [1] | [2] | [3] | [4] | [6] | [7] | [10] | [13] | [14] | [15] | [16] | [17] | [18] | [19]
active: [5] 27.4 µM | [8] 130 µM | [11] 27.5 µM | [12] 21.8 µM

Clc1ccc2c(c1)C(N1CCNCC1)=Nc1ccccc1O2
active: [3] 52.4 µM | [7] 52.1 µM | [8] 34.2 µM | [10] 41.1 µM
inactive: [1] | [2] | [4] | [5] | [6] | [11] | [12] | [13] | [14] | [15] | [16] | [17] | [18] | [19]
